# Results taken from paper PMC7862700, “An all-to-all approach to the identification of sequence-specific readers for epigenetic DNA modifications on cytosine”.
# Columns and labels:
# Test in all cases: DAPPL (digital affinity profiling via proximity ligation, sequencing); 10 mM Tris-HCl pH 7.5, 50 mM NaCl, 1 mM DTT, 4% glycerol, room temperature, 30 min; GST-TFs on glutathione beads, 16-mer random dsDNA library, 0.1% formaldehyde crosslink after washing; high values mean tight binding
# [1] = molecular target: T1, FEV (Homo sapiens, UniProt Q99581 1-238); conditions: protein: recombinant; tags: N-terminal GST; dsDNA, one strand shown
# T1 sequence: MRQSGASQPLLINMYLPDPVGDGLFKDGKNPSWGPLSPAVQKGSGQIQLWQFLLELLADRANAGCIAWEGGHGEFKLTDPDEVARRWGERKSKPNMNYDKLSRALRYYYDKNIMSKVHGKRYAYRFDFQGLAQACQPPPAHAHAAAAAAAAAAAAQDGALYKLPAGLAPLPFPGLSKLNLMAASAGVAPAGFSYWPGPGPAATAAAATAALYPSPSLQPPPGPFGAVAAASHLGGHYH
# Outline: (§1)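 Binding signal is given per hexamer as its read frequency for a factor divided by its frequency in the tag-only sample. GST-fused human transcription factors were expressed in yeast, captured on glutathione beads, barcoded with DNA and pooled with that sample, then incubated with 200 nmole of a 16-mer random double-stranded DNA library in Tris/NaCl/DTT/glycerol buffer for 30 min at room temperature. The pools were then washed, crosslinked, proximity-ligated, amplified by PCR and sequenced on an Illumina NextSeq500.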
# [2] = molecular target: ETV5 (Homo sapiens, UniProt P41161 1-510); conditions: protein: recombinant; tags: N-terminal GST; dsDNA, one strand shown
# Outline: as §1
# [3] = molecular target: HSF1 (Homo sapiens, UniProt Q00613 1-529); conditions: protein: recombinant; tags: N-terminal GST; chain copies: 3; dsDNA, one strand shown
# Outline: as §1
# [4] = molecular target: T2, SPIC (Homo sapiens, UniProt Q8N5J4 1-248); conditions: protein: recombinant; tags: N-terminal GST; dsDNA, one strand shown
# T2 sequence: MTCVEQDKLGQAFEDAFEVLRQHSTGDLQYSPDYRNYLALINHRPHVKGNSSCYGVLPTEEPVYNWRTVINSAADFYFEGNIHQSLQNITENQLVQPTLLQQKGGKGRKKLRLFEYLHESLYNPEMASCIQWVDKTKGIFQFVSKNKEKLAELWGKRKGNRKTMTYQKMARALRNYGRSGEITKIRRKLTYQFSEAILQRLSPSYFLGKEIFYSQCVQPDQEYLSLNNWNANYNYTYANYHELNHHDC
# Outline: as §1
# [5] = molecular target: ELF4 (Homo sapiens, UniProt Q99607 1-663); conditions: protein: recombinant; tags: N-terminal GST; dsDNA, one strand shown
# Outline: as §1
# [6] = molecular target: T3, ELK4 (Homo sapiens, UniProt P28324-2 1-405); conditions: protein: recombinant; tags: N-terminal GST; dsDNA, one strand shown
# T3 sequence: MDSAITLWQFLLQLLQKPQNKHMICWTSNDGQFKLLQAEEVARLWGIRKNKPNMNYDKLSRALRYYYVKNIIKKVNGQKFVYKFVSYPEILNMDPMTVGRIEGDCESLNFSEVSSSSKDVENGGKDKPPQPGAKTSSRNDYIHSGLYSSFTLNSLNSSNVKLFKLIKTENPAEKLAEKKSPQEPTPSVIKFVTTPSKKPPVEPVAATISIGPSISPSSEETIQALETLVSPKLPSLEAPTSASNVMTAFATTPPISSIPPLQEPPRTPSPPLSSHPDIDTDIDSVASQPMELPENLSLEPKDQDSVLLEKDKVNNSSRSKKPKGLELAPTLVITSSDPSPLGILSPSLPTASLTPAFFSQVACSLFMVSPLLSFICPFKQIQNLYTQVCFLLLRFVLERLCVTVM
# Outline: as §1
# [7] = molecular target: T4, ETV2 (Homo sapiens, UniProt O00321 1-342); conditions: protein: recombinant; tags: N-terminal GST; dsDNA, one strand shown
# T4 sequence: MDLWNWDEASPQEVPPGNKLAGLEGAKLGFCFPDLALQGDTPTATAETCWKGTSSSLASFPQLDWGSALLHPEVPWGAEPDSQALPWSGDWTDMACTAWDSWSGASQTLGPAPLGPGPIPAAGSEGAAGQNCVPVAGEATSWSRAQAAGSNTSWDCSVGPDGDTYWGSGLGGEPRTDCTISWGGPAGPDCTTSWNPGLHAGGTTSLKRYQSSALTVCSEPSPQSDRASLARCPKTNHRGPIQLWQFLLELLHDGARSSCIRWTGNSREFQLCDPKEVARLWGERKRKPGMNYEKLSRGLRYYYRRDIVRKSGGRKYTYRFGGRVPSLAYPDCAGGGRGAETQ
# Outline: as §1
# [8] = molecular target: T5, ELF3 (Homo sapiens, UniProt P78545 1-371); conditions: protein: recombinant; tags: N-terminal GST; dsDNA, one strand shown
# T5 sequence: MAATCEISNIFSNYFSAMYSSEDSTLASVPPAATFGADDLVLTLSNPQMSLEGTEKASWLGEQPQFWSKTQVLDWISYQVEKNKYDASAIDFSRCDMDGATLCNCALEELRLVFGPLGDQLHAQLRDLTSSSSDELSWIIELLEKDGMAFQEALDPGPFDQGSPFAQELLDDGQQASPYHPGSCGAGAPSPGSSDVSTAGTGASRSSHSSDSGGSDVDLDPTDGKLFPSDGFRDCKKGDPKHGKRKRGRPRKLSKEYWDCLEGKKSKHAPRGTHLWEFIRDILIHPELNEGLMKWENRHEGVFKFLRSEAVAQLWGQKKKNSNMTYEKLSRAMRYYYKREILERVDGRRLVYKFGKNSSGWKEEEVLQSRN
# Outline: as §1
# [9] = molecular target: CRX (Homo sapiens, UniProt O43186 1-299); conditions: protein: recombinant; tags: N-terminal GST; dsDNA, one strand shown
# Outline: as §1
# [10] = molecular target: ETV1 (Homo sapiens, UniProt P50549 1-477); conditions: protein: recombinant; tags: N-terminal GST; dsDNA, one strand shown
# Outline: as §1
# Chain of CRX (O43186 whole entry): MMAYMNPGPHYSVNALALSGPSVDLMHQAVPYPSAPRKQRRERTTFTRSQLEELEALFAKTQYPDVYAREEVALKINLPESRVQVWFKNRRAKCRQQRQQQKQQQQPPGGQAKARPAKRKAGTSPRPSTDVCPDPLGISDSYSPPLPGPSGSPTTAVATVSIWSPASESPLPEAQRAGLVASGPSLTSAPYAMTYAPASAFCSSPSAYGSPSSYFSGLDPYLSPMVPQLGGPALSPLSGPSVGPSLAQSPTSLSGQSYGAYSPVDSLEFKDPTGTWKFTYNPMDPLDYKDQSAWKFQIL
# Chain of HSF1 (Q00613 whole entry): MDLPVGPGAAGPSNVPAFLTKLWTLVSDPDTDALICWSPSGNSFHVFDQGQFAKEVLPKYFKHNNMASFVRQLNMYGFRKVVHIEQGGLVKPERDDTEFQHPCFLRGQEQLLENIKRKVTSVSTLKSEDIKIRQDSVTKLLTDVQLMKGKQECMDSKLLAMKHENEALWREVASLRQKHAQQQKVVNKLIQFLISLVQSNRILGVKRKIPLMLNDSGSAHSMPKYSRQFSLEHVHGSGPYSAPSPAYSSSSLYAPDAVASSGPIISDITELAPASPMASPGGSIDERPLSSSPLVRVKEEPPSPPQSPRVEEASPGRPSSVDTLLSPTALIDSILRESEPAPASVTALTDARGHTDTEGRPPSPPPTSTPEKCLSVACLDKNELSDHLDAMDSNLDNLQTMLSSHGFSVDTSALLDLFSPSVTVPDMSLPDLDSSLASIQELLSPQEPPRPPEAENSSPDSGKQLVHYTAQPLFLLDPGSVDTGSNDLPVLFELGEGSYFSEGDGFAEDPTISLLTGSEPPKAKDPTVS
# Chain of ETV5 (P41161 whole entry): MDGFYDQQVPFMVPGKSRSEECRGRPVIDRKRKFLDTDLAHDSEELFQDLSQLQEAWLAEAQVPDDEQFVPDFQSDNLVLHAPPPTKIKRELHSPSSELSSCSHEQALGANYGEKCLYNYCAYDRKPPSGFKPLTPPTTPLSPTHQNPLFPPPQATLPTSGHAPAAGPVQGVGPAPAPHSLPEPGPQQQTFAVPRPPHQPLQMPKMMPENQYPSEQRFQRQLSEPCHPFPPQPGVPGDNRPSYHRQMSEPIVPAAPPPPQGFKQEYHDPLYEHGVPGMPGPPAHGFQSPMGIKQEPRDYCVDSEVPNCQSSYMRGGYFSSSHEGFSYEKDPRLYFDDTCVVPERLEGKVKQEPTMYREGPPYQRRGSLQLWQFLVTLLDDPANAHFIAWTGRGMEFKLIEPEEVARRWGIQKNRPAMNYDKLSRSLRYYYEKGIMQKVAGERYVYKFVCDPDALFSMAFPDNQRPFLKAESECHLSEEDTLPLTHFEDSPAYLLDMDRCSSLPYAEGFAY
# Chain of ELF4 (Q99607 whole entry): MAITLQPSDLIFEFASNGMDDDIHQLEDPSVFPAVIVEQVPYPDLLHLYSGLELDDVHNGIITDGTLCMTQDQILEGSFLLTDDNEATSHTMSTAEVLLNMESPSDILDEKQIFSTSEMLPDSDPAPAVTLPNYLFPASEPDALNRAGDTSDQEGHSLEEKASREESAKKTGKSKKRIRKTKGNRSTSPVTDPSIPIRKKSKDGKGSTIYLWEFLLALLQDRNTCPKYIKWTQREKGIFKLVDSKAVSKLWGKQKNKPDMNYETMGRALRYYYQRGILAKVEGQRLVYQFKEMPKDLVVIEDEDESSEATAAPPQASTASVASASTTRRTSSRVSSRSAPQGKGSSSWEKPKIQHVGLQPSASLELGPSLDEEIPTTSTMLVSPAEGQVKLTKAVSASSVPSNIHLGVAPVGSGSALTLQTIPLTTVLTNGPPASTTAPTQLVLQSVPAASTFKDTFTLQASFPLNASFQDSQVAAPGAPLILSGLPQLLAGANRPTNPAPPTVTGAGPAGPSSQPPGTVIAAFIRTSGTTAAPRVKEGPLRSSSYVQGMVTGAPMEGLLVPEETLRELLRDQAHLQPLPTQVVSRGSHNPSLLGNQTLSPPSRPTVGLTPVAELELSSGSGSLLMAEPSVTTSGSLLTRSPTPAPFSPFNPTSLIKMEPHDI
# Chain of ETV1 (P50549 whole entry): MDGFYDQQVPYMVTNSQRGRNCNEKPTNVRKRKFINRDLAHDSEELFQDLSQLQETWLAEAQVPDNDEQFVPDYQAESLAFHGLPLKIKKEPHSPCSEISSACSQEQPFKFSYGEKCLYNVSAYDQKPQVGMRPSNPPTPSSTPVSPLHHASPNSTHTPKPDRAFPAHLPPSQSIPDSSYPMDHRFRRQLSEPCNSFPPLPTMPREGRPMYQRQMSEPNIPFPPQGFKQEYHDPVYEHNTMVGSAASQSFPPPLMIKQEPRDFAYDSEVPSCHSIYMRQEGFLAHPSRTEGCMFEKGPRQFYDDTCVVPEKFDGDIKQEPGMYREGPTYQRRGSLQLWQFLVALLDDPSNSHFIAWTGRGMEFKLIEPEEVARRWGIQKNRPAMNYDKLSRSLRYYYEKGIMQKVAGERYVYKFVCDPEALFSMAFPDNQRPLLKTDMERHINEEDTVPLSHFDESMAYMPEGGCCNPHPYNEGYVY
sequence,measurement,setting,value
AATCCC,binding signal,[1],"1.41 fold enrichment (6-mer frequency, TF over GST control)"
same,binding signal,[2],"1.3 fold enrichment (6-mer frequency, TF over GST control)"
same,binding signal,[3],"2.47 fold enrichment (6-mer frequency, TF over GST control)"
same,binding signal,[4],"1.2 fold enrichment (6-mer frequency, TF over GST control)"
same,binding signal,[5],"1.33 fold enrichment (6-mer frequency, TF over GST control)"
same,binding signal,[6],"1.28 fold enrichment (6-mer frequency, TF over GST control)"
same,binding signal,[7],"1.37 fold enrichment (6-mer frequency, TF over GST control)"
same,binding signal,[8],"1.35 fold enrichment (6-mer frequency, TF over GST control)"
same,binding signal,[9],"3.65 fold enrichment (6-mer frequency, TF over GST control)"
same,binding signal,[10],"1.42 fold enrichment (6-mer frequency, TF over GST control)"
